Bioassay records: PubChem BioAssay, Broad Institute
An excerpt weighted towards active compounds, which were near 6.7% of everything screened.
T cruzi growth-1 = T. cruzi proliferation inhibition | T. cruzi beta-gal in NIH3T3, GalScreen luminescence, 90 h | inhibition, % at 8.34 µM | actives 5.9% (n = 77,000);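 active means mean inhibition above about 93%, with at least 55% of replicates each passing it, limit read from the data, passing the limit was not always enough; inconclusive means only one of those two conditions holds; inactive means neither condition holds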
Pf Dd2 inh = P. falciparum Dd2 growth inhibition; SYBR Green, 72 h; hits give low values; activity change, % at 10 µM; actives 2.3% (n = 94,000); AID 1159554; in the data active means activity change below about -80%; inconclusive means no clear call, values can overlap the other calls
C diff growth = blocks growth of Clostridium difficile. growth activity, negative = inhibition, % at 16 µg/mL (by protocol). Clostridium difficile clinical isolate growth, OD600, 24 h; hits give low values. actives 0.25% (n = 86,000);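 active means mean growth activity at or below -80% and every replicate also at or below -80%; inconclusive means mean at or below -80% but some replicate above -80%; inactive means mean growth activity above -80%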
T cruzi growth-2 = inhibitors of T. cruzi proliferation; shares compounds with T cruzi growth-1; inhibition, % at 8.35 µM; T. cruzi beta-gal in NIH3T3, GalScreen luminescence, 90 h; actives 72% (n = 5,600);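 active means mean replicate inhibition above about 95% and at least 55% of replicates individually reaching it, limit read from the data; inconclusive means only one of the two criteria is met; inactive means neither criterion is met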
T cruzi growth-3 = blocks T. cruzi growth in NIH3T3 host cells; actives 21% (n = 5,600); inhibition, % at 2.09 µM; AID 651740; T. cruzi beta-gal in NIH3T3, GalScreen luminescence, 90 h; shares compounds with T cruzi growth-1;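 active means mean inhibition above about 95%, with at least 55% of replicates also reaching it, limit read from the data; inconclusive means meets just one of the two conditions; inactive means meets neither condition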
3T3 cytotox = kills mouse NIH/3T3 fibroblasts | shares compounds with T cruzi growth-1 | NIH/3T3 viability, CellTiter-Glo ATP luminescence, 90 h | cytotoxicity (signal decrease), % at 8.35 µM | actives 14% (n = 5,600) | AID 651742;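 active means mean signal decrease across replicates above about 35% based on untreated-well scatter, with enough replicates individually passing, limit read from the data; inconclusive means no rule stated though some were filed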
3T3 cytotox 2 = NIH/3T3 (mouse) viability loss; AID 651744; NIH/3T3 viability, CellTiter-Glo ATP luminescence, 90 h; actives 56% (n = 5,600); shares compounds with T cruzi growth-1; inhibition, % at 24.9 µM;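 active means mean loss of cell viability signal at or above a set limit, and enough replicates individually reaching it; inconclusive means meets only the mean limit or only the replicate share; inactive means meets neither condition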
Large screens that a line does not name were inactive (follow-up assays come after a bar, where shown).

C[C@@H]1CCCCO[C@@H](CN(C)S(=O)(=O)c2cccs2)[C@@H](C)CN([C@@H](C)CO)C(=O)c2cc(NS(=O)(=O)c3ccccc3)ccc2O1	none
COc1ccc(CN2CC3(CN(C(=O)Cc4ccncc4)C3)c3c([nH]c4cc(OC)ccc34)[C@@H]2CO)cc1	none (no result: T cruzi growth-1)
CN(C)C(=O)c1cccc(-c2ccc([C@@H]3[C@@H](CO)N4CCCCN(S(C)(=O)=O)C[C@@H]34)cc2)c1	T cruzi growth-1 99 | T cruzi growth-2 inconclusive | T cruzi growth-3 inactive | 3T3 cytotox inactive | 3T3 cytotox 2 inactive
COc1ccccc1-c1ccc2c(c1)O[C@@H](CN(C)S(=O)(=O)c1ccccc1)[C@@H](C)CN([C@H](C)CO)S2(=O)=O	T cruzi growth-1 90 | T cruzi growth-2 105 | T cruzi growth-3 inactive | 3T3 cytotox 60 | 3T3 cytotox 2 49
Cc1ccc(S(=O)(=O)Nc2ccc3c(c2)C(=O)N([C@H](C)CO)C[C@H](C)[C@H](CN(C)S(=O)(=O)c2ccc(F)cc2)OCCCC[C@H](C)O3)cc1	T cruzi growth-1 120 | T cruzi growth-2 103 | T cruzi growth-3 107 | 3T3 cytotox inactive | 3T3 cytotox 2 inactive
Cc1ccc(S(=O)(=O)Nc2ccc3c(c2)C(=O)N([C@@H](C)CO)C[C@@H](C)[C@H](CN(C)S(=O)(=O)c2ccc(Cl)cc2)OCCCC[C@@H](C)O3)cc1	T cruzi growth-1 120 | T cruzi growth-2 101 | T cruzi growth-3 100 | 3T3 cytotox inactive | 3T3 cytotox 2 inactive
CCCNC(=O)N1CC2(C1)[C@@H](c1ccccc1)[C@@H](CO)N2C(=O)C1CCCC1	none (no result: T cruzi growth-1)
Cc1ccc(S(=O)(=O)N(C)C[C@@H]2OCCCC[C@H](C)Oc3ccc(NC(=O)C4CCCCC4)cc3C(=O)N([C@H](C)CO)C[C@@H]2C)cc1	none
Cc1ccc(S(=O)(=O)Nc2ccc3c(c2)C(=O)N([C@@H](C)CO)C[C@H](C)[C@H](CN(C)S(=O)(=O)c2c(C)noc2C)O3)cc1	none
O=C(N[C@@H]1CC[C@@H](CCNS(=O)(=O)c2ccc(F)cc2)O[C@H]1CO)c1cnccn1	none
O=C(c1ccc(F)cc1)N1CC[C@@H]2[C@H](CO)Nc3ccc(C#Cc4ccc(F)cc4)cc3[C@@H]21	none
C[C@@H]1CN([C@@H](C)CO)C(=O)c2cc(NS(=O)(=O)c3ccc(Cl)cc3)ccc2O[C@@H](C)CCCCO[C@H]1CN(C)CC1CCCCC1	T cruzi growth-1 108.4 | T cruzi growth-2 inactive | T cruzi growth-3 inactive | 3T3 cytotox inconclusive | 3T3 cytotox 2 102.5
C[C@@H]1CN([C@@H](C)CO)S(=O)(=O)c2ccc(C3=CCCC3)cc2O[C@@H]1CN(C)C	none
C[C@@H]1CCCCO[C@@H](CN(C)CC2CC2)[C@@H](C)CN([C@H](C)CO)C(=O)c2cc(NS(=O)(=O)c3ccc(Cl)cc3)ccc2O1	none
CCCNC(=O)C[C@H]1C[C@@H]2c3cc(NC(=O)Nc4ccc(OC)cc4)ccc3O[C@@H]2[C@@H](CO)O1	none
C[C@@H]1CCCCO[C@H](CN(C)S(=O)(=O)c2ccc(Cl)cc2)[C@@H](C)CN([C@@H](C)CO)C(=O)c2cc(NC(=O)Nc3ccc4c(c3)OCO4)ccc2O1	T cruzi growth-1 102.7, Pf Dd2 inh -82.8 | T cruzi growth-2 108.0 | T cruzi growth-3 103.7 | 3T3 cytotox inactive | 3T3 cytotox 2 inactive
CCCC(=O)Nc1ccc2c(c1)OC[C@@H](C)N(Cc1cccc(F)c1)C[C@H](C)[C@H](OC)CN(C)C2=O	none (no result: C diff growth)
C[C@H](CO)N1C[C@H](C)[C@H](CN(C)C(=O)Nc2ccccc2)OCCCC[C@H](C)Oc2ccc(NC(=O)Nc3ccc(F)cc3)cc2C1=O	none (no result: C diff growth)
C[C@@H]1CN([C@@H](C)CO)C(=O)c2cccc(NC(=O)c3ccncc3)c2O[C@@H]1CN(C)Cc1ccc(C(=O)Nc2ccccc2N)cc1	T cruzi growth-1 inconclusive | T cruzi growth-2 inactive | T cruzi growth-3 inactive | 3T3 cytotox inactive | 3T3 cytotox 2 67
O=C(C1CCCC1)N1CC(=O)N2[C@H](CO)[C@@H](c3ccc(-c4cccnc4)cc3)[C@@H]2C1	none (no result: T cruzi growth-1)
O=C(c1ccc(F)cc1)N1CCCCN2[C@H](CO)[C@@H](c3ccc(-c4ccc(F)cc4)cc3)[C@H]2C1	T cruzi growth-1 111 | T cruzi growth-2 104 | T cruzi growth-3 inactive | 3T3 cytotox 37 | 3T3 cytotox 2 103
O=C(CN1CCOCC1)N[C@H]1CC[C@@H](CCNC(=O)C2CCCCC2)O[C@@H]1CO	none (no result: T cruzi growth-1)
